Records with an inconclusive call do not appear. Activity calls are given as the source filed them. The call rests on the fitted dose curve; in most records, active means well fitted activation curve with a large enough effect in the signal ratio in the repeat runs (not every such curve was filed as active); inconclusive means weak or mixed curves; inactive means flat fitted curve, though single readings scatter; the % refers to the signal ratio.
experiment: qHTS assay to identify small molecule agonists of H2AX (AID 1224845); details: CHO-K1 phospho-H2AX Ser139 HTRF, 3 h; series mostly up to 154 µM; activation (H2AX phosphorylation): at the top concentration
Text: National Center for Advancing Translational Sciences [NCATS]
NIH Chemical Genomics Center [NCGC]
U.S. Environmental Protection Agency [EPA]
National Institutes of Environmental Health Sciences [NIEHS]
National Toxicology Program [NTP]
U.S. Food and Drug Administration [FDA]
HTRF phospho-H2AX (Ser139) assay (Cisbio Bioassays, US) enables the quantitative detection of the histone variant H2AX when phosphorylated on serine 139. When double-stranded DNA breaks, either by ionizing radiation or endogenous physiological processes, H2AX becomes phosphorylated at Ser139. This phospho-Ser139 serves as a sensitive biomarker for the detection of such breaks, localizing the site of DNA repair. So, HTRF phospho-H2AX Ser139 is a pertinent assay to study genome stability, the cell cycle, DNA repair, and it serves as a biomarker for cancer, and to understand aging. Wild type CHO-K1 cells were used to identify the inducers of Phospho-H2AX Ser 139 from the Tox21 10K compound collections.
Tox21 Assay Protocol Summary:
The CHO-K1 cells suspended in culture medium containing 10% FBS were dispensed at 1000 cells/ 3 ul/well in 1536-well white wall/solid bottom plates (Greiner Bio-One North America, NC) using a Multidrop Combi (Thermo Fisher Scientific Inc., Waltham, MA). After the assay plates were incubated at 37C overnight, 23 nl of compounds at 15 concentrations (from 5-48 columns) or positive control (from 1 to 4 columns) were transferred to the assay plates using a Pintool station (Wako, San Diego, CA) into each well resulting in a final DMSO concentration of 0.76%. After 3hr incubation at 37C, 1 uL/well Supplemented Lysis buffer (diluted 100 fold blocking reagent in lysis buffer) (HTRF Phospho-H2A.X (S139) Assay kit from Cisbio US Inc., Bedford, MA) was added using a Flying Reagent Dispenser (FRD) (Aurora Discovery, CA). After 10sec spin at 1000 rpm in a plate centrifuge, the assay plates were incubated at room temperature for 30 min. Then followed by the addition of 1 uL/well detection buffer (containing a mixture of two antibodies, one labeled with cryptate, Anti pH2AX (S139)-K and another labeled with d2, Anti H2AX-d2) using FRD. After incubation at room temperature for 24 hr, the time resolved fluorescence at excitation 320 nm and emissions at 665 nm and 620 nm was measured using an Envision plate reader (PerkinElmer, Waltham, MA).
On the % scale 0 is the no-effect control and ±100 the full control effect; potency means the concentration at half of the fitted maximal effect.

| SMILES | activation (H2AX phosphorylation) | Potency |
| --- | --- | --- |
| CCCCC(O)(Cn1cncn1)c1ccc(Cl)cc1Cl (stereo not given) | -4.51% (inactive) | – |
| C=CC(=O)OC | -1.73% (inactive) | – |
| CC(C)(C)c1cc([N+](=O)[O-])cc([N+](=O)[O-])c1O | 2.89% (inactive) | – |
| O=C1CN=C(c2ccccc2)c2cc(Cl)ccc2N1CC1CC1 | 3.5% (inactive) | – |
| C=CCOC(C)=O | 1.66% (inactive) | – |
| O=S(=O)(O)C(F)(F)C(F)(F)C(F)(F)C(F)(F)F | -1.23% (inactive) | – |
| Clc1cccc2ccccc12 | -5.78% (inactive) | – |
| Cl/C=C\C[N+]12CN3CN(CN(C3)C1)C2 | 7.6% (inactive) | – |
| CC(Cl)Cl | 0.277% (inactive) | – |
| C=CCN1CC[C@]23c4c5ccc(O)c4O[C@H]2C(=O)CC[C@@]3(O)[C@H]1C5 | -1.48% [at 70.9 µM] (inactive) | – |
| C=CCC1([C@H](C)CCC)C(=O)NC(=O)NC1=O | -0.271% (inactive) | – |
| O=Cc1ccc(Cl)cc1Cl | 0.726% (inactive) | – |
| CCOP(O)OCC | 0.551% (inactive) | – |
| CC(C)=CCOc1c2occc2cc2ccc(=O)oc12 | -0.287% [at 70.9 µM] (inactive) | – |
| OC(c1ccc(Cl)cc1)(c1ccc(Cl)cc1)c1cccnc1 | -0.387% (inactive) | – |
| ClC=C(Cl)Cl | -0.478% (inactive) | – |
| Cc1ccccc1C(=O)Nc1cccc(OC(C)C)c1 | 0.138% (inactive) | – |
| Clc1cc(C(Cl)(Cl)Cl)cnc1Cl | – | 89.8 µM (active) |
| CCCCN=C=O | 0.33% (inactive) | – |
| CC1(C)CCC(Cc2ccc(Cl)cc2)C1(O)Cn1cncn1 (stereo not given) | -2.1% (inactive) | – |

| SMILES | activation (H2AX phosphorylation) | Potency |
| --- | --- | --- |
| O=C1NCN(c2ccccc2)C12CCN(CCCOc1ccc(F)cc1)CC2 | -3.89% [at 70.9 µM] (inactive) | – |
| COP(=O)(OC)O/C(=C/Cl)c1cc(Cl)c(Cl)cc1Cl | 0.178% (inactive) | – |
| CCCCCCCCCCOC(=O)c1ccccc1C(=O)OCCCCCCCCCC | -3.24% (inactive) | – |
| C=CC(=O)OC(C)(C)C | -2.13% (inactive) | – |
| CCC(C)(NC(=O)c1cc(Cl)c(C)c(Cl)c1)C(=O)CCl (stereo not given) | 3.75% (inactive) | – |
| CN1[C@@H]2CC[C@H]1CC(OC(=O)c1cc(Cl)cc(Cl)c1)C2 (stereo not given in full) | -1.12% [at 70.9 µM] (inactive) | – |
| CC(Cl)C(C)Cl (stereo not given) | -1.63% (inactive) | – |
| Sc1ccccc1Cl | -0.124% [at 70.9 µM] (inactive) | – |
| CN(N=O)c1ccc([N+](=O)[O-])cc1 | -1.47% (inactive) | – |
| Clc1ccc(C(OCCN2CCCCC2)c2ccccc2)cc1 (stereo not given) | -1.77% [at 70.9 µM] (inactive) | – |
| ClCc1ccccc1 | 0.0878% (inactive) | – |
| CCc1ccc(C(=O)NN(C(=O)c2cc(C)cc(C)c2)C(C)(C)C)cc1 | -3.4% (inactive) | – |
| Cc1ccc(N)cc1C | -0.847% (inactive) | – |
| O=[N+]([O-])c1cc(C(F)(F)F)cc([N+](=O)[O-])c1Cl | -2.02% (inactive) | – |
| CCCCCCCCCC(=O)O[C@H]1CC[C@H]2[C@@H]3CCC4=CC(=O)CC[C@@H]4[C@H]3CC[C@]12C | 0.0217% [at 70.9 µM] (inactive) | – |
| COc1c(C(C)(C)C)cc([N+](=O)[O-])c(C)c1[N+](=O)[O-] | -2.42% (inactive) | – |
| OCCCBr | 0.558% (inactive) | – |
| O=S(=O)(Cl)c1ccccc1 | -2.69% (inactive) | – |
| CCCCCC[N+](=O)[O-] | -0.374% (inactive) | – |
| C=CC(C)=O | -0.173% (inactive) | – |

Source: PubChem BioAssay (Tox21)
